Screening results: PubChem, several laboratories
Mdm2 MdmX PPI – disrupts the human Mdm2-MdmX interaction. O15151+Q00987. hit rate 3% among 330,000. SaOS-2 split-luciferase Mdm2/MdmX complementation, luminescence. AID 485346. inhibition, % at 8 µM;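 active = inhibition of at least 50% at 8 µM in the primary screen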
Target sequence (O15151 whole entry, looked up): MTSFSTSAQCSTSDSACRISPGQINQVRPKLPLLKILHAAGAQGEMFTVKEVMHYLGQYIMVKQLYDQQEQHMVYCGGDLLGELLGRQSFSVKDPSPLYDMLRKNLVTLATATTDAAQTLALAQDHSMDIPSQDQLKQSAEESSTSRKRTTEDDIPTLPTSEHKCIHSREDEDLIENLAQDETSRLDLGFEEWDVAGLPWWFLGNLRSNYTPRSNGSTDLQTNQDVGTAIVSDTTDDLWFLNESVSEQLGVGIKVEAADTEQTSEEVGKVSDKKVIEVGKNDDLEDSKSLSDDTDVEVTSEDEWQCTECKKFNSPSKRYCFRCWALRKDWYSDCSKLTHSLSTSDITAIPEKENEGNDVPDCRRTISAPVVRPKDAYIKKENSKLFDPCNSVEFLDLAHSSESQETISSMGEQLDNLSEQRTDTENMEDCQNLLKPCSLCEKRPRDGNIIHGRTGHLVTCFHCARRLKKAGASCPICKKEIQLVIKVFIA
Target sequence (Q00987 whole entry, looked up): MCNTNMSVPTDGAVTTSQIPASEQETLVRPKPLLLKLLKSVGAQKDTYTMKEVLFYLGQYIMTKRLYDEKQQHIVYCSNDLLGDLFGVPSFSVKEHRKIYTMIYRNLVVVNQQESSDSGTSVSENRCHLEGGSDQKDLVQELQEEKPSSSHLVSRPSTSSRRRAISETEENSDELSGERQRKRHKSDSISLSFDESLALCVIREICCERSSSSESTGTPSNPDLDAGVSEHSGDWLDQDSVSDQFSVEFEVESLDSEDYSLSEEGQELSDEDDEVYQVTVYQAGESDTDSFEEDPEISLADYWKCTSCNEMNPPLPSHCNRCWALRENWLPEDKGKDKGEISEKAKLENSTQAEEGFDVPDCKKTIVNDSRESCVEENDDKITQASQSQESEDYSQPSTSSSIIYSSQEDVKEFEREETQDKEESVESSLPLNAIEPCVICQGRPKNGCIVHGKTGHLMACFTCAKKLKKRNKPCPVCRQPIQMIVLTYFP
Gli-Sufu block – antagonists of Gli-Sufu signaling | Sufu-KO-LIGHT fibroblasts, Gli luciferase reporter luminescence | AID 588413 | hit rate 0.74% among 340,000 | inhibition, % at 5 µM;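 active = inhibition above about 55%, limit read from the data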;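 also: 0% = DMSO-treated cells and 100% = wells with medium but no cells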
PAX8 inh HTS – lowers PAX8-driven luciferase in RMG-I cells; RMG-I TPO-luciferase reporter, SteadyGlo, 24 h; inhibition, % at 12.6 µM; hit rate 1.2% among 360,000; AID 652154;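 active = mean replicate inhibition at least 60% with every replicate also reaching 60%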;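 also: luciferase light reporting Pax8 driven TPO promoter activity; plate controls were median of neutral control wells for no effect and mitoxantrone controls for full effect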
Shn3 inh set2 – inhibitors of Schnurri-3 3'UTR reporter in osteoblasts; AID 588674; hit rate 0.52% among 360,000; Clone20 osteoblast Shn3 3'UTR firefly luciferase, 24 h; inhibition, % at 12.5 µM;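 active = mean inhibition of at least 75% with every replicate also reaching 75%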;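 also: 0% = median of neutral control wells and 100% = pilot-screen positive control compound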
Beta cell apopt – blocks beta cell apoptosis | INS-1E cytokine-induced death, ATP luminescence, 48 h; percent of positive-control rescue, neutral wells zero | protection from apoptosis, % (test concentration not listed) | hit rate 0.8% among 300,000 | AID 435005;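 active = Every replicate reaches about 75%, or at least half do and their mean reaches it too, limit read from the data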;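 also: 0% = cytokine-treated negative control wells and 100% = positive control rescue; higher means more ATP so stronger rescue from cytokine killing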
CSC inhib – blocks cancer stem cells. cancer stem cell-like cells viability, luminescence. inhibition, % at 7.5 µM. hit rate 1.1% among 300,000. AID 2717; in the data active = inhibition above about 75%; tested in HMLE shEcad cells
* = called active by the depositor; ? = inconclusive; / = no result given; ! = not active in a repeat. The list is not random: actives were taken first. Their share in the collection is about 4%.

SMILES | Mdm2 MdmX PPI | Gli-Sufu block | PAX8 inh HTS | Shn3 inh set2 | Beta cell apopt | CSC inhib
Cc1cccc(NC(=O)c2nc[nH]c2C(=O)N[C@@H](C)c2ccccc2)c1 | 35.1 | 1.6 | -10.5 | -0.8 | 9.3 | 78.0*
C=CCn1c(SCC(C)=O)nc2scc(-c3ccco3)c2c1=O | 6.5 | 37.5 | 7.4 | -11.5 | 0.5 | 11.5
O=C(NC1CCCC1)N[C@H]1CC[C@@H](CC(=O)N2CCOCC2)O[C@H]1CO | / | / | -9.4 | / | / | /
COc1ccccc1C(=O)N/N=C/c1ccc2c(c1)OCO2 | -21.0 | -42.1 | -112.8 | -73.1 | 19.9 | 14.4
CC(C)c1ccc(N2C(=O)CC(Sc3ncn[nH]3)C2=O)cc1 (stereo not given) | 13.7 | -4.4 | / | -3.3 | / | -8.8
CC(C)CC#Cc1ccc2c(c1)O[C@H](CN(C)S(=O)(=O)c1ccc(F)cc1)[C@H](C)CN([C@@H](C)CO)S2(=O)=O | / | / | 98.0* | / | / | /
O=C(NCCc1cn2ccccc2n1)c1cc(COc2ccc3ncccc3c2)on1 | 1.4 | 44.2 | 24.9 | 75.0 | 104.1* | 3.6
COc1ccc(C(=O)CCN2CCc3cc(OC)c(OC)cc3C2)cc1 | 26.2 | 1.5 | 71.0* | 5.4 | -26.9 | 7.3
CC(=O)c1sc2c(c1OC(=O)c1ccc(Cl)cc1)c(=O)n(-c1ccccc1)c(=S)n2-c1ccccc1 | / | 15.8 | -3.7 | 10.8 | / | /
O=C(CCCC(=O)OCC(Cl)=C(Cl)Cl)Nc1ccc(F)cc1 | -8.7 | -2.5 | 103.1* | -9.5 | -7.2 | /
Cc1ccc(F)c([C@H]2[C@@H]3C=CCC[C@@]3(C)C(=O)N2Cc2ccccc2)c1 | -19.4 | -3.6 | 12.0 | -61.7 | -7.4 | 14.1
Cc1ccc(S(=O)(=O)Nc2ccc3c(c2)C(=O)N([C@@H](C)CO)C[C@@H](C)[C@H](CN(C)Cc2ccc(C(F)(F)F)cc2)OCCCC[C@H](C)O3)cc1 | / | / | 106.2* | / | / | /
CNC[C@H]1Oc2ccc(NC(=O)Nc3ccc(OC)cc3)cc2CC(=O)N([C@@H](C)CO)C[C@@H]1C | / | / | 7.1 | / | / | /
C[C@@H]1CN([C@@H](C)CO)C(=O)c2cc(NS(=O)(=O)c3ccccc3)ccc2O[C@@H](C)CCCCO[C@H]1CN(C)C(=O)CCC(F)(F)F | / | / | -11.9 | / | / | /
CC(C)c1nnc(NC(=O)CCS(=O)(=O)c2ccccc2)s1 | 38.5 | 13.9 | ? | -6.1 | -19.0 | 7.4
NC(=O)[C@H]1CC2(CC(c3cccc(NC(=O)COc4ccc(Cl)cc4)c3)=NO2)CN1C(=O)Cc1ccc([N+](=O)[O-])cc1 (stereo not given in full) | 41.6 | 40.1 | 76.0* | 67.5 | 9.5 | 4.4
COc1ccc(-c2cn(CC[C@H]3CC[C@H](NC(=O)Cc4ccccn4)[C@@H](CO)O3)nn2)cc1 | / | / | 85.7* | / | / | /
Cc1ccc(/C=C/c2onc(C)c2S(=O)(=O)N2CCC(C(=O)N3CCN(C)CC3)CC2)cc1 | 41.9 | -7.9 | -1.9 | 19.6 | -0.1 | 24.9
Cc1nn(-c2ccccc2)c(N)c1C(c1ccc(C(C)C)cc1)c1c(C)nn(-c2ccccc2)c1N | 25.9 | 4.3 | 16.1 | 19.7 | 97.3* | -5.8
CCOC(=O)c1ccc(NC(=O)c2ccccc2[N+](=O)[O-])cc1 | -7.8 | -26.9 | -59.0 | -23.5 | / | -3.3
O=C(c1ccc(F)cc1)N1CCCCN2[C@H](CO)[C@H](c3ccc(C#CC4(O)CCCC4)cc3)[C@@H]2C1 | / | / | 5.7 | / | / | /
O=[N+]([O-])c1cc(S(=O)(=O)Nc2ccccc2)ccc1N1CCN(c2ccc(O)cc2)CC1 | -22.4 | 12.8 | 2.0 | -23.9 | 5.1 | 76.6*
CC(C)C#Cc1cnc2c(c1)C(=O)N([C@@H](C)CO)C[C@@H](C)[C@@H](CN(C)C(=O)Cc1ccccn1)O2 | / | / | -9.5 | / | / | /
Cc1ccc2nc(Cl)c3cc(C(=O)N(CCN(C)C)Cc4ccco4)sc3c2c1 | 39.6 | 29.7 | 3.7 | 15.8 | -1.3 | 93.3*
CCOC(=O)[C@]12CCCC=C1N(Cc1ccccc1)C(=O)[C@H](CC(=O)N1CCN(C(=O)c3ccco3)CC1)C2 | / | / | 70.6* | / | / | /
SMILES | Mdm2 MdmX PPI | Gli-Sufu block | PAX8 inh HTS | Shn3 inh set2 | Beta cell apopt | CSC inhib
CCCNC(=O)Nc1ccc2c(c1)C(=O)N(C)C[C@H](OC)[C@H](C)CN(Cc1ccncc1)[C@@H](C)CO2 | / | / | -14.6 | / | / | /
c1ccc(-c2cc3nc(NCC4CC4)nc(NCC4CCCCC4)c3s2)cc1 | / | / | 14.0 | 87.6* | / | /
CC(C)NC(=O)NCC[C@H]1CC[C@H](NC(=O)CN(C)C)[C@@H](CO)O1 | / | / | -1.3 | / | / | /
CC(=O)Oc1ccc2ccccc2c1C(NC(=O)Cc1ccccc1)c1ccc(Cl)cc1 (stereo not given) | 36.3 | 3.0 | 84.7* | 7.2 | -4.3 | ?
CO[C@@H]1CN(C)C(=O)c2ccc(NC(=O)c3ccccc3F)cc2OC[C@H](C)N(C)C[C@H]1C | / | / | -22.3 | / | / | /
CCOC(=O)c1[nH]cnc1C(=O)Nc1ccc([N+](=O)[O-])cc1 | 10.2 | 1.9 | 4.9 | 11.5 | 8.2 | 9.5
COc1cccc(-c2cnc3c(c2)C(=O)N([C@H](C)CO)C[C@@H](C)[C@H](CN(C)Cc2ccc(C(=O)O)cc2)O3)c1 | / | / | -2.7 | / | / | /
C[C@@H]1CN([C@H](C)CO)C(=O)c2cc(NC(=O)Cc3ccccc3)ccc2O[C@@H](C)CCCCO[C@@H]1CN(C)Cc1ccccc1 | / | / | 25.3 | / | / | /
CS(=O)(=O)c1ccc(C(=O)NCC2(N3CCCCC3)CCCCC2)cc1 | 11.7 | 18.9 | 11.9 | 2.5 | -2.7 | 5.7
CCCCN1CC(COCc2ccccc2)Oc2cccc(Oc3cc(C)c(C)c(C)c3)c2S1(=O)=O (stereo not given) | / | 4.0 | -9.1 | 89.6* | / | /
COc1ccc(NC(=O)CSc2ncccc2C(=O)OC(C)C)cc1OC | -3.4 | 41.8 | / | 86.5* | 11.3 | -5.6
COc1ccccc1-c1cn(CC[C@@H]2CC[C@@H](NC(=O)C3CC3)[C@H](CO)O2)nn1 | / | / | 0.1 | / | / | /
CC(C)(c1ccccc1)c1ccc(OCC2CO2)cc1 (stereo not given) | 6.8 | -0.8 | -19.3 | 8.6 | -3.0 | -3.4
O=C(O)c1cccc(N/N=C/c2cccs2)c1 | -51.3 | -103.4 | 99.6* | 66.3 | -0.6 | -0.2
CNC[C@H]1Oc2c(NC(=O)Nc3ccc(C(F)(F)F)cc3)cccc2C(=O)N([C@@H](C)CO)C[C@H]1C | / | / | -26.0 | / | / | /
CC(C)CC(=NNC(=O)c1ccncc1)c1cc(Cl)ccc1O | / | 29.9 | / | 85.0* | / | /
COc1ccc(NC(=O)Nc2ccc3c(c2)C(=O)N([C@H](C)CO)C[C@@H](C)[C@@H](CN(C)Cc2ccc(C(F)(F)F)cc2)OCCCC[C@H](C)O3)cc1 | / | / | 73.3* | / | / | /
COc1cccc(-c2cnc3c(c2)C(=O)N([C@@H](C)CO)C[C@@H](C)[C@H](CN(C)C(=O)Nc2ccccc2F)O3)c1 | / | / | -1.8 | / | / | /
Cc1cccc(-c2ccc([C@H]3[C@@H](CO)N4CCCCN(S(=O)(=O)c5cccc(C)c5)C[C@@H]34)cc2)c1 | / | / | 95.8* | / | / | /
CCCNC(=O)[C@H]1[C@H](CO)[C@H]2Cn3c(ccc(-c4ccccc4OC)c3=O)[C@H]2N1S(C)(=O)=O | / | / | -10.9 | / | / | /
